Screening data as filed in PubChem.
An excerpt weighted towards active compounds, which were near 20% of everything screened.
Cycloheximide cs: counter-screen for Shiga toxin inhibitors: cycloheximide protein synthesis inhibition; AID 2314; cell reporter, cycloheximide protein synthesis inhibition counterscreen; max response, %; actives 12% (n = 300,000); in the data active means max response mostly above about 13%, no sharp cut-off; inactive means mostly below about 14%; further: read at 38.3 µM for the half of the compounds with a filed dose; 0% is about no effect
Pf growth 96h: inhibits malaria parasite growth, 96 h. P. falciparum luciferase reporter growth, 96 h. Potency, µM (doses to about 28.7 µM), without a hit: top-dose activity change, negative = inhibition, hits mostly inhibitors. actives 6.9% (n = 320,000). AID 504834; further: potency means the concentration at half of the fitted maximal effect; on the % scale 0 is the no-effect control and ±100 the full control effect
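Luminescence readout: decreased luciferase signal marks inhibited growth of reporter-expressing P. falciparum in infected red cells (2% hematocrit, 0.05% parasitemia final), exposed to compound two generations (96 h, 37 C, 5% CO2).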
HCMV antiviral: blocks human cytomegalovirus replication | actives 4.5% (n = 410,000) | HFF cells, HCMV-luciferase reporter, 72 h; stronger effect = lower value | activity change, negative = inhibition, % at 57.5 µM; in the data active means activity change below about -60%; inconclusive means no clear call, values can overlap the other calls; inactive means above about -39%; further: on the % scale 0 is the no-effect control and ±100 the full control effect
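Cell-based, HFFs, 1000 cells/well, 16 h 37C; cpds in DMSO + HCMV-luc, MOI 1 PFU/cell; 72 h 37C; OneGlo luminescence after 5 min RT; norm. to buffer vs Salinomycin 10uM.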
Shiga toxin inh: blocks Shiga toxin action in Vero cells; Vero cells, Shiga toxin protein synthesis inhibition reporter; inhibition, % at 38.7 µM; actives 9.2% (n = 290,000); AID 2315; in the data active means inhibition mostly above about 28%, no sharp cut-off; inactive means mostly below about 43%; further: 0% is about no effect
Pf growth 48h: inhibits P. falciparum growth in the first generation, 48 h; P. falciparum luciferase growth in erythrocytes, 48 h; Potency, µM (series often up to 28.7 µM), for inactives: at the top dose activity change, negative = inhibition, hits mostly inhibitors; actives 5.9% (n = 310,000); AID 504832; further: potency means the concentration at half of the fitted maximal effect; on the % scale 0 is the no-effect control and ±100 the full control effect
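Luciferase-expressing parasites in RBCs, 2% Hct / 0.1% parasitemia final; RPMI 1640 + 0.5% Albumax; 37 C, 5% CO2, one generation; luminescence read-out, lower signal = inhibition.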
* hit, by the source's call; i = inactive; ? = inconclusive; nt = not tested or not shown; [ ] = remark or other dose. Unless noted, the call rests on the fitted dose curve; in most records, active means well fitted inhibition curve with a large enough effect; inconclusive means small, poorly fitted or top-dose-only effect, or another doubt; inactive means no such curve, though single readings can be large or run the other way.

SMILES | Cycloheximide cs | Pf growth 96h | HCMV antiviral | Shiga toxin inh | Pf growth 48h
Cc1ccc(N(C(=O)c2snc(C(N)=O)c2N)C(C(=O)NC2CCCC2)c2ccc(C)o2)cc1 (centres undefined) | -7 | ? | -19 | 6 | 10µM*
O=C(NCCC1=CCCCC1)C1CCC(CNc2nc(=S)[nH]c3ccccc23)CC1 (centres undefined) | -5 | 24% | -62* | -20 | ?
CC(C)=CC(=O)OCC(=O)Nc1ccc(Cl)cn1 | 19* | nt | 5 | 13 | 31%
COc1cc2c(cc1OC)CN(S(=O)(=O)c1ccc(Cl)nc1)CC2 | nt | 10% | -9 | nt | 10%
CC(OC(=O)c1cccc(S(=O)(=O)N2CCCC2)c1)C(=O)NC1CCCCC1C (centres undefined) | nt | -4% | -1 | nt | ?
CC(Sc1nc2ccccc2c(=O)[nH]1)C(=O)O (centres undefined) | 0 | 19% | 70 | -11 | nt
COC(=O)Cc1ccc(NC(=S)N2CCCC(C)C2)cc1 (centres undefined) | 41* | 66% | 5 | 11 | 58%
Nc1ccccc1-c1nc2ccccc2[nH]1 | 45* | 117% | 24 | 92* | 131%
Cc1cc(C)nc(SC(C)CNS(=O)(=O)c2ccccc2)n1 (centres undefined) | 1 | -29% | -20 | 20 | ?
CCOC(=O)c1c(-c2ccc([N+](=O)[O-])cc2)[nH]c2ccc(C)cc12 | nt | nt | -22 | nt | nt
CC1(C)CC(=O)C(N=Nc2ccc(OC(F)F)cc2)=C(O)C1 | 57* | 26% | ? | 79* | 23%
COc1ccc(-c2cn3cc(Cl)ccc3n2)cc1OC | 21* | 28% | 124 | 92* | 47%
CCOC(=O)c1sc2nc(OCCN3CCOCC3)cc(C)c2c1N | nt | nt | -2 | nt | nt
CCOC(=O)N1CCN(Cc2nc3cc(NC(=O)c4ccc([N+](=O)[O-])cc4)ccc3n2C(C)C)CC1 | nt | nt | -83* | nt | nt
Cc1nc2c(Cl)cccc2[nH]1 | 0 | nt | -18 | -11 | -4%
O=C(NNC(=O)c1nc2ccccc2[nH]1)OCc1ccccc1 | nt | nt | -10 | nt | nt
CCC1CCCCN1Cc1ccc(N)cc1 (centres undefined) | -3 | 33% | -20 | -1 | 0%
O=C(Nc1cccnc1Cl)c1cc(-c2ccco2)on1 | 41* | nt | 6 | 83* | nt
CC(=O)NC(CCC(=O)O)C(=O)O (centres undefined) | nt | nt | -5 | nt | nt
O=C1CCC[C@H]2[C@@H](Cc3ccccc3)[C@H](NCC3CCCCC3)CC[C@]23CCCN13 | nt | nt | 9 | nt | nt
Cc1ccc(/C=C2/CNC/C(=C\c3ccc(C)cc3)C2=O)cc1 | 67* | nt | nt | 86* | nt
COc1ccc(CNC(=O)c2ccc(Cn3cc(Cl)cn3)o2)cc1 | -1 | 127% | 5 | -7 | -4%
COc1ccc(CN2CCn3nc(C(=O)NC(C)C)cc3C2=O)cc1 | 1 | ? | 11 | -13 | -12%
Cc1ccccc1C1C(=O)c2ccccc2C1=O | 1 | -14% | -20 | -3 | 24%
COc1ccc(N2CCN(C(=O)CCCn3nnnc3CN3CCOCC3)C(C)C2)cc1 (centres undefined) | 5 | 12µM* | 1 | -11 | -9%
SMILES | Cycloheximide cs | Pf growth 96h | HCMV antiviral | Shiga toxin inh | Pf growth 48h
CC(=O)n1c(=O)oc2ccccc21 | nt | nt | -39 | nt | nt
CCN(CC)Cc1cc(NC2=NS(=O)(=O)c3ccccc32)ccc1OC(=O)c1ccccc1 | 1 | 9.3µM* | -15 | 2 | ?
O=C(/C=C/c1ccccc1)NCCc1c[nH]c2ccccc12 | nt | nt | 54 | nt | nt
O=C1c2ccccc2NC(c2ccccn2)N1c1ccc(Cl)cc1 (centres undefined) | 31* | 94% | 84 | 71* | 45%
COc1ccc(NC(=O)c2ccc(N3CCOCC3)nc2)cc1 | -5 | ? | 5 | -4 | -23%
Cc1c(CC(=O)NCCCC(=O)O)c(=O)oc2cc3oc4c(c3cc12)CCCC4 | -3 | 9% | -66* | -8 | 2%
COc1ccc(C(=O)Nc2ccc(Cl)cc2C(=O)NCc2ccco2)cc1 | 14* | ? | 3 | 21 | ?
COc1ccc(CN2CC(=O)N(c3ccc(Cl)cc3)C2=S)cc1OC | 4 | ? | 3 | -6 | 13µM*
O=C1NC[C@H](CCCCN2C[C@H](Cc3ccc(O)cc3)N(CC3CCCCC3)C(=O)C2=O)N(CC2CCCCC2)C1=O | nt | nt | -3 | nt | nt
Cc1ccc(NC(=O)c2cc3nc(C)cc(C)n3n2)cc1 | 47* | 264% | 128 | 101* | nt
CCOc1ccc(NC(=O)CN(C)C(=O)CCC2CCCCC2)cc1OCC | nt | 15µM* | -21 | nt | ?
COc1ccccc1CNC(=O)C1CCCN(S(=O)(=O)c2ccc3c(c2)C(C)(C)C(=O)N3C)C1 (centres undefined) | -3 | 32% | 32 | -10 | ?
CCC(=O)N1CCN(c2ccc(NC(=S)NC(=O)c3cccc([N+](=O)[O-])c3)cc2)CC1 | -3 | 7.4µM* | -33 | 18 | 2%
CCOC(=O)C1=CCN(S(=O)(=O)c2ccccc2F)C1c1cccc(C)c1 (centres undefined) | nt | nt | -3 | nt | nt
CCNC(=O)C1CCCN(C(=O)C(c2ccccc2)c2ccccc2)CC1 (centres undefined) | nt | nt | -11 | nt | nt
CCOc1ccc(CNc2nnnn2C)cc1 | -2 | -8% | 10 | nt | -24%
CN(C)c1ccc(-c2nc(-c3cc4cc(Cl)ccc4oc3=O)cs2)cc1 | nt | nt | 16 | nt | nt
CC(Sc1nnc(COc2ccc([N+](=O)[O-])cc2)n1C)C(=O)O (centres undefined) | 6 | -20% | -19 | -15 | 1%
CN1CCN(c2ccc(NC(=O)c3ccc(Cl)cc3)cn2)CC1 | 42* | ? | 42 | 23 | ?
